From PubChem BioAssay (NCI)
This is part of a sample that, as a whole, favours compounds with a hit. Of some 83,000 tested, about 20% had one in any assay.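 How to read the values: 0–100, growth inhibition (40 = 60% inhibited); 0, no net growth; -100 to 0, cell death (-40 = 40% of starting cells died; -100 = all dead).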 Calls of active or inactive are those of the source. How the source made its calls: active means growth percent below 10; inactive means the rest.

How the values were obtained:
Assay in all cases: NCI-60 one-dose screen, 48 h (100 = growth as untreated, 0 = no growth, -100 = all killed)
Settings in all cases: 10 µM unless noted
SR leukemia = system: SR leukemia
OVCAR-8 ovarian = system: OVCAR-8 ovarian
OVCAR-5 ovarian = system: OVCAR-5 ovarian
OVCAR-4 ovarian = system: OVCAR-4 ovarian
SK-OV-3 ovarian = system: SK-OV-3 ovarian
IGROV1 ovarian = system: IGROV1 ovarian
OVCAR-3 ovarian = system: OVCAR-3 ovarian
HS 578T breast = system: HS 578T breast
NCI/ADR-RES ovarian = system: NCI/ADR-RES ovarian
T-47D breast = system: T-47D breast
BT-549 breast = system: BT-549 breast
MDA-MB-435 melanoma = system: MDA-MB-435 melanoma
SW-620 colon = system: SW-620 colon
MCF7 breast = system: MCF7 breast
HCT-116 colon = system: HCT-116 colon
HCC-2998 colon = system: HCC-2998 colon
KM12 colon = system: KM12 colon

Measured: growth

CCOc1ccccc1NC(=O)CCC(=O)OC
inactive: SR leukemia 97.8% | OVCAR-8 ovarian 119% | OVCAR-5 ovarian 110% | OVCAR-4 ovarian 95.4% | SK-OV-3 ovarian 103% | IGROV1 ovarian 100% | OVCAR-3 ovarian 108% | HS 578T breast 106% | NCI/ADR-RES ovarian 113% | T-47D breast 88.7% | BT-549 breast 106% | MDA-MB-435 melanoma 102% | SW-620 colon 104% | MCF7 breast 90.4% | HCT-116 colon 97.5% | HCC-2998 colon 99.5% | KM12 colon 100%

CC(CN)[C@@H]1CC[C@]2(CO)CC[C@]3(C)[C@H](CC[C@@H]4[C@@]5(C)CCC(NCCO)C(C)(C)[C@@H]5CC[C@]43C)[C@@H]12 (some centres not stated)
active: SR leukemia -21.5% | SW-620 colon -60.9% | MCF7 breast 3.04% | HCT-116 colon 6.92% | HCC-2998 colon -26.8%
inactive: OVCAR-8 ovarian 75.8% | OVCAR-5 ovarian 84.2% | OVCAR-4 ovarian 77.3% | SK-OV-3 ovarian 100% | IGROV1 ovarian 71.4% | OVCAR-3 ovarian 53.1% | HS 578T breast 58.7% | NCI/ADR-RES ovarian 91.1% | T-47D breast 77.5% | BT-549 breast 64.7% | MDA-MB-435 melanoma 31% | KM12 colon 32.6%

Cc1ccc(Nc2nc(N)nc(N)c2N=O)cc1Cl
inactive: SR leukemia 72.5% | OVCAR-5 ovarian 93.9% | OVCAR-4 ovarian 76.9% | SK-OV-3 ovarian 96.6% | IGROV1 ovarian 37.7% | OVCAR-3 ovarian 68.3% | HS 578T breast 75.2% | NCI/ADR-RES ovarian 79.3% | MDA-MB-435 melanoma 89.1% | SW-620 colon 95% | MCF7 breast 36.4% | HCT-116 colon 78.2% | HCC-2998 colon 86% | KM12 colon 80.6%
active: T-47D breast 5.56%

O=C(NS(=O)(=O)c1ccccc1)n1cc(-c2ccncc2)c(-c2cc(O)cc(Cl)c2)n1
inactive: SR leukemia 42.6% | OVCAR-8 ovarian 104% | OVCAR-5 ovarian 115% | OVCAR-4 ovarian 92.2% | SK-OV-3 ovarian 107% | IGROV1 ovarian 99.4% | OVCAR-3 ovarian 108% | HS 578T breast 104% | NCI/ADR-RES ovarian 97.3% | T-47D breast 90.1% | BT-549 breast 101% | MDA-MB-435 melanoma 66.6% | SW-620 colon 123% | MCF7 breast 102% | HCT-116 colon 91.7% | HCC-2998 colon 128% | KM12 colon 99.5%

CCOC(=O)c1c2c(n3ccc(NC(=O)CCN4CCCC4)cc13)C(=O)c1ncccc1C2=O
active: SR leukemia -20.2% | OVCAR-8 ovarian -33.3% | OVCAR-5 ovarian -67.4% | OVCAR-4 ovarian -68.1% | IGROV1 ovarian -71.1% | OVCAR-3 ovarian -85.9% | HS 578T breast -43.9% | T-47D breast -43.9% | BT-549 breast -73.8% | MDA-MB-435 melanoma -68.5% | SW-620 colon -82.9% | MCF7 breast -66.6% | HCT-116 colon -82.8% | HCC-2998 colon -83.5% | KM12 colon -89.4%
inactive: SK-OV-3 ovarian 74.4% | NCI/ADR-RES ovarian 27.3%

Cc1ccc2c(n1)C[C@H](C(C)(C)O)CC[C@H]2C
inactive: SR leukemia 107% | OVCAR-8 ovarian 101% | OVCAR-5 ovarian 94.7% | OVCAR-4 ovarian 99.6% | SK-OV-3 ovarian 99.1% | IGROV1 ovarian 104% | OVCAR-3 ovarian 113% | HS 578T breast 111% | NCI/ADR-RES ovarian 104% | T-47D breast 96.5% | BT-549 breast 112% | MDA-MB-435 melanoma 102% | SW-620 colon 104% | MCF7 breast 94.6% | HCT-116 colon 97.4% | HCC-2998 colon 102% | KM12 colon 109%

Cc1cc2c(C(C)C)c(O)c(O)c(/C=N/O)c2c(O)c1-c1c(C)cc2c(C(C)C)c(O)c(O)c(/C=N/O)c2c1O
inactive: OVCAR-5 ovarian 48.3% | OVCAR-4 ovarian 28.7% | SK-OV-3 ovarian 18.2% | IGROV1 ovarian 38.5% | OVCAR-3 ovarian 25.6% | HS 578T breast 41.9% | NCI/ADR-RES ovarian 44% | T-47D breast 10.2% | BT-549 breast 23.8% | MDA-MB-435 melanoma 37.4% | SW-620 colon 23.2% | MCF7 breast 15.3% | HCT-116 colon 18% | HCC-2998 colon 16.1% | KM12 colon 26%
active: SR leukemia 4.52% | OVCAR-8 ovarian 8.35%

CNC(=O)c1cc(Oc2ccc3nc(NC(=O)c4cc(C(F)(F)F)cc(C(F)(F)F)c4)sc3c2)ccn1
inactive: SR leukemia 12.5% | OVCAR-8 ovarian 20.8% | OVCAR-5 ovarian 51.6% | OVCAR-4 ovarian 15.8% | IGROV1 ovarian 30.9% | OVCAR-3 ovarian 12% | HS 578T breast 32.1% | NCI/ADR-RES ovarian 12.9% | BT-549 breast 11.4% | MDA-MB-435 melanoma 12.1% | SW-620 colon 40.2% | HCT-116 colon 12.4% | HCC-2998 colon 35.2% | KM12 colon 15.5%
active: SK-OV-3 ovarian -2.45% | T-47D breast 0.372% | MCF7 breast 9.82%

COc1cccc(C(=O)Nc2cccc(NC(=O)c3ccccn3)c2)c1
inactive: SR leukemia 77% | OVCAR-8 ovarian 104% | OVCAR-5 ovarian 94.3% | OVCAR-4 ovarian 96.4% | SK-OV-3 ovarian 97.7% | IGROV1 ovarian 101% | OVCAR-3 ovarian 105% | HS 578T breast 116% | NCI/ADR-RES ovarian 96.1% | T-47D breast 87.4% | BT-549 breast 91.3% | MDA-MB-435 melanoma 93.2% | SW-620 colon 109% | MCF7 breast 83% | HCT-116 colon 94% | HCC-2998 colon 83.2% | KM12 colon 99.6%

CC1(C)C2=C(C(=O)N1Cc1ccccc1)C(c1ccco1)N(C(=O)C1CCC1)CCN2 (configuration not stated)
inactive: SR leukemia 94.9% | OVCAR-8 ovarian 115% | OVCAR-5 ovarian 95.6% | OVCAR-4 ovarian 97.1% | SK-OV-3 ovarian 103% | IGROV1 ovarian 103% | OVCAR-3 ovarian 107% | HS 578T breast 121% | NCI/ADR-RES ovarian 100% | T-47D breast 90.9% | BT-549 breast 106% | MDA-MB-435 melanoma 101% | SW-620 colon 103% | MCF7 breast 103% | HCT-116 colon 92.6% | HCC-2998 colon 98.4% | KM12 colon 101%

Cc1cccc(C)c1NC(=O)Nc1ccccc1
inactive: SR leukemia 68.6% | OVCAR-8 ovarian 85.1% | OVCAR-5 ovarian 72.2% | OVCAR-4 ovarian 76.6% | SK-OV-3 ovarian 102% | IGROV1 ovarian 71% | OVCAR-3 ovarian 115% | HS 578T breast 128% | NCI/ADR-RES ovarian 97.1% | T-47D breast 109% | BT-549 breast 116% | MDA-MB-435 melanoma 105% | SW-620 colon 54.1% | MCF7 breast 53.4% | HCT-116 colon 61.9% | HCC-2998 colon 99.6% | KM12 colon 102%

O=C1NCCS(=O)(=O)/C1=C\C=C\c1cccc(C(F)(F)F)c1
active: SR leukemia 6.61% | NCI/ADR-RES ovarian -37.5% | HCT-116 colon -41.8%
inactive: OVCAR-8 ovarian 20.4% | OVCAR-5 ovarian 48.4% | OVCAR-4 ovarian 53.4% | SK-OV-3 ovarian 85.8% | IGROV1 ovarian 35.5% | OVCAR-3 ovarian 22.2% | HS 578T breast 51.1% | T-47D breast 22.6% | BT-549 breast 20.2% | MDA-MB-435 melanoma 18.2% | SW-620 colon 28.3% | MCF7 breast 18.2% | HCC-2998 colon 19.6% | KM12 colon 43.9%

COc1ccc(C2=NN(C=O)C(c3ccc(Oc4nc5c(c(=O)n(C)c(=O)n5C)n4C)c(OC)c3)C2)cc1 (configuration not stated)
inactive: SR leukemia 83.9% | OVCAR-8 ovarian 85.2% | OVCAR-5 ovarian 96.6% | OVCAR-4 ovarian 72.3% | SK-OV-3 ovarian 114% | IGROV1 ovarian 87.7% | OVCAR-3 ovarian 101% | HS 578T breast 89.6% | NCI/ADR-RES ovarian 63.4% | T-47D breast 75.5% | BT-549 breast 96.9% | SW-620 colon 104% | MCF7 breast 77.1% | HCT-116 colon 83% | HCC-2998 colon 82.3% | KM12 colon 87.5%

O=C(/C=C/c1ccc(Cl)cc1)c1ccc(Nc2ccnc3cc(Cl)ccc23)cc1
inactive: OVCAR-8 ovarian 85.2% | OVCAR-5 ovarian 84.6% | OVCAR-4 ovarian 94.7% | SK-OV-3 ovarian 112% | IGROV1 ovarian 57% | OVCAR-3 ovarian 86.5% | HS 578T breast 102% | NCI/ADR-RES ovarian 83.5% | T-47D breast 96.4% | BT-549 breast 145% | MDA-MB-435 melanoma 64.8% | SW-620 colon 60.7% | MCF7 breast 78.6% | HCT-116 colon 16.9% | HCC-2998 colon 88.1% | KM12 colon 50%
active: SR leukemia -17%

COc1ccc(/C=C/C(=O)c2ccc(-n3cc(CN4CCN(c5cc6c(cc5F)c(=O)c(C(=O)O)cn6C5CC5)CC4)nn3)cc2)cc1
active: SR leukemia -2.25% | HCT-116 colon -31.3%
inactive: OVCAR-5 ovarian 92.1% | OVCAR-4 ovarian 88% | SK-OV-3 ovarian 76.9% | IGROV1 ovarian 26.6% | OVCAR-3 ovarian 39.3% | HS 578T breast 52.8% | NCI/ADR-RES ovarian 90.7% | T-47D breast 78.6% | BT-549 breast 65.8% | MDA-MB-435 melanoma 22.2% | SW-620 colon 32.8% | MCF7 breast 13.2% | HCC-2998 colon 44% | KM12 colon 42.6%

COc1cccc(/C=C/C(=O)/C=C(/C=C/c2cccc(OC)c2OC)OB(F)F)c1OC
active: HCT-116 colon 8.38%
inactive: SR leukemia 15.2% | OVCAR-8 ovarian 16.7% | OVCAR-5 ovarian 64% | OVCAR-4 ovarian 50.7% | SK-OV-3 ovarian 97% | IGROV1 ovarian 33.7% | OVCAR-3 ovarian 10.8% | HS 578T breast 38.3% | NCI/ADR-RES ovarian 19.6% | T-47D breast 41.2% | BT-549 breast 48% | MDA-MB-435 melanoma 14.8% | SW-620 colon 16.4% | MCF7 breast 26.8% | HCC-2998 colon 121% | KM12 colon 86.5%

COC(=O)c1ccc(-n2cc(CCCOS(=O)(=O)c3ccc(F)cc3)nn2)cc1
inactive: SR leukemia 87.4% | OVCAR-8 ovarian 96.2% | OVCAR-5 ovarian 98.6% | OVCAR-4 ovarian 94.4% | SK-OV-3 ovarian 102% | IGROV1 ovarian 102% | OVCAR-3 ovarian 107% | HS 578T breast 93.6% | NCI/ADR-RES ovarian 106% | T-47D breast 97.9% | BT-549 breast 101% | MDA-MB-435 melanoma 97.3% | SW-620 colon 100% | MCF7 breast 92.1% | HCT-116 colon 99.6% | HCC-2998 colon 110% | KM12 colon 100%

O=C(Cn1cc(CSc2nc3ccccc3o2)nn1)Nc1ccc([N+](=O)[O-])cc1
inactive: SR leukemia 101% | OVCAR-8 ovarian 107% | OVCAR-5 ovarian 100% | OVCAR-4 ovarian 96.9% | SK-OV-3 ovarian 76.6% | IGROV1 ovarian 91.6% | OVCAR-3 ovarian 103% | HS 578T breast 95.3% | NCI/ADR-RES ovarian 97.4% | T-47D breast 87.9% | BT-549 breast 96.7% | MDA-MB-435 melanoma 99.1% | SW-620 colon 102% | MCF7 breast 96.8% | HCT-116 colon 97.6% | HCC-2998 colon 110% | KM12 colon 94.8%
